# Source: PubChem BioAssay (NCI)
# About 83,000 compounds went through this panel and 20% of them were active in at least one assay; those are over-represented in the sample as a whole.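 For each line, cells grew in 96-well plates with the test compound present at a single concentration for 48 hours.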 Unmarked numbers belong to inactive results. Calls of active or inactive are those of the source.
# Tested on: PC-3 prostate
# Assay: NCI-60 one-dose screen, 48 h (100 = growth as untreated, 0 = no growth, -100 = all killed)
# Settings: 10 µM
# Experimental: Growth inhibition of the PC-3 human tumor cell line is measured as a screen for anti-cancer activity. Cells are grown in 96 well plates and exposed to the test compound for 48 hours. Compounds are tested at a single concentration, which is 10^-5 M for most compounds. The reported endpoint is percent growth (GI% or GIPRCNT), where numbers from 0 - 100% represent growth inhibition, and numbers from -100% - 0 represent cell death. For example, a value of 40 represents 60% growth inhibition. A value of 0 means no net growth occurred over the course of the experiment. A value of -40 indicates 40% of cells at the beginning of the experiment died by the end of the experiment. A value of -100 means all cells are dead at the end of the experiment.
# NCI-60 Human Tumor Cell Lines Screen was performed using the standard one-dose NCI protocol, which is described in more detail at https://dtp.cancer.gov/discovery_development/nci-60/default.htm.
# Compounds with GIPRCNT values below 10 were considered active. Activity score was based on GIPRCNT using the following formula: […]
# Score is 0 for GIPRCNT values of 100 or above, 50 for GIPRCNT values of 0, and 100 for GIPRCNT values of -100.
row,SMILES,growth
1,O=C(CNc1nc(-c2ccccc2)cs1)Nc1cccc(Cl)c1,18.9%
2,CC(=O)c1cc(C(=O)N2c3ccccc3Sc3ccccc32)n2ccc(C)cc12,28.3%
3,OCCCNc1oc(-c2ccccc2)nc1[P+](c1ccccc1)(c1ccccc1)c1ccccc1,9.56% (active)
4,O=C(Nc1ccc(Cl)c([N+](=O)[O-])c1)Nc1ccc(Cl)c([N+](=O)[O-])c1,10.4%
5,COc1ccc(/C(CSc2nnc(-c3c[nH]c4ccccc34)n2-c2ccccc2)=N/O)cc1,23.1%
6,Nc1nc(Nc2ccc(Cl)cc2)n(Cc2cccc(Br)c2)n1,0.572% (active)
7,CC(=O)Nc1ccc(-c2cn(-c3cccc(C(=O)Nc4cccc(OC(F)(F)F)c4)c3)nn2)cn1,85.3%
8,CC(=O)C1=C(C)NC(SCC(=O)Nc2ccc(S(=O)(=O)Nc3cc(C)on3)cc2)=NC1c1ccccc1 (stereo not given),109%
9,COc1cc(-c2nc3cc(Cl)c(Cl)cc3[nH]2)ccc1OCc1nnc(-c2ccc(Br)cc2)o1,-15.8% (active)
10,CNCc1cccc2c1OCCCCCC[C@@](C)(O)CC1(CC1)S(=O)(=O)c1ccc(cc1)-c1cnc(N)c(n1)C(=O)N2,-59% (active)
11,Cc1ccc(-c2ccc(SCC(=O)Nc3ccc(S(N)(=O)=O)cc3Br)nn2)cc1,18.4%
12,CCOc1ccc(/C=N/NC(=O)Cn2nc(Cc3ccccc3)c3onc(C)c3c2=O)cc1,22.5%
13,O=C1CCC(N2Cc3cc(NC(=O)COc4ccccc4)ccc3C2=O)C(=O)N1 (stereo not given),37.7%
14,Cc1ccc(/C(CSc2nnc(-c3c[nH]c4ccccc34)n2-c2ccccc2)=N/O)cc1,-46.5% (active)
15,COc1ccc(-c2ccc(SCC(=O)Nc3ccc(C#N)cc3)nn2)cc1,85%
16,O=C(Nc1ccc(I)cc1F)c1cc(-c2ccc(F)cc2F)ccc1O,2.22% (active)
17,O=C(c1ccc(Cl)cc1)C1[C@H](c2ccc(Br)cc2)[C@@H](c2ccccc2)NC12C(=O)Nc1ccc(Cl)cc12 (stereo not given in full),-30.5% (active)
18,Cc1nn(-c2ccccc2)c2ncn(CC(=O)N/N=C/c3c[nH]c4ccccc34)c(=O)c12,65.4%
19,CC1=C(C(=O)OC(C)C)C(c2ccc(O)cc2)NC(=S)N1 (stereo not given),94.7%
20,O=C(Nc1ccc(Cl)c(C(F)(F)F)c1)c1cncc(C#Cc2cnc3ccc(N4CCOCC4)nn23)c1,23.4%

row,SMILES,growth
1,O=C(COc1ccc(NC(=O)Nc2ccc(Cl)cc2)cc1)N=Nc1c(O)[nH]c2ccc([N+](=O)[O-])cc12,46.8%
2,COC(=O)C(Cc1ccc(O)c(O)c1)NC(=O)C(CSC/C=C(\C)CCCC(C)CCCC(C)CCCC(C)C)NC(C)=O (stereo not given),2.28% (active)
3,Cn1cc(-c2cc(N)n3nc(-c4c[nH]c5ccc(Br)cc45)cc3n2)c2cccnc21,-45.9% (active)
4,CN1C(=O)N(C)C2SC(N/N=C/C=C/c3ccccc3)=NC21 (stereo not given),75.5%
5,COc1cc(/C=C/C(=O)c2cc(OC)c(OC)c(OC)c2)ccc1Oc1nc(Nc2ccc(F)cc2)nc(N(C)C)n1,-20% (active)
6,Cc1cc(C)nc(/N=C(\N)Nc2ccc(S(=O)(=O)Nc3nc(C)cc(C)n3)cc2)n1,105%
7,NS(=O)(=O)c1ccc(NC(=O)CSc2ccc(-c3ccc(Cl)cc3)nn2)c(Br)c1,35.7%
8,Cc1cc2c(c(O)c1Br)-c1ncoc1C(=O)[C@]1(C)CC[C@H](C(C)C)[C@H]21,9.6% (active)
9,COC(=O)c1c(C(=O)OC)c2n(c1C)[C@@H]([C@@H](C)[C@H]1CC[C@H]3[C@@H]4CCC5=CC(=O)CC[C@]5(C)[C@H]4CC[C@]13C)SC2,8.05% (active)
10,Cc1ccc(/C(N)=N/c2sc(-c3ccccc3)nc2-c2ccccc2)cc1,90.6%
11,CCCCCc1ccc(S(=O)(=O)Nc2cc(-c3csc(N(C)C(C)=O)n3)ccc2N2CCN(C)CC2)cc1,37%
12,COc1ccc(NC(=O)Cn2c(/C=C/c3ccc(N(C)C)cc3)nc3ccccc3c2=O)cc1,64.5%
13,Cc1noc2c(Cc3ccccc3)nn(CC(=O)N/N=C/c3ccc(Br)cc3)c(=O)c12,82.7%
14,CN1CCN(Cc2ccc(C(=O)Nc3cccc(Nc4ccc5c(O)cccc5n4)c3)cc2C(F)(F)F)CC1,10.8%
15,COc1cc(C2CC(c3ccc(C)cc3)=Nc3c(N)nc(N)nc3N2)ccc1Oc1nc(Nc2ccc(F)cc2)nc(N(C)C)n1 (stereo not given),45.6%
16,COc1cccc2nc(Nc3cccc(NC(=O)c4ccc(CN5CCCN(C)CC5)c(C(F)(F)F)c4)c3)ccc12,-69.8% (active)
17,CCOC(=O)CNC(=O)CN(Cc1ccccc1)C(=O)[C@@]1(C)CCC[C@]2(C)[C@H]3CC4C(C(C)C)=C[C@]3(CC[C@H]21)[C@@H]1C(=O)CCC(=O)[C@H]41,35.3%
18,O=C(CNc1nc(-c2ccccc2)cs1)Nc1ccc(Cl)cc1[N+](=O)[O-],10.5%
19,N#Cc1c(NC(=O)c2ccc(C(F)(F)F)cc2C(F)(F)F)sc2c1CCC(=O)C2,2.66% (active)
20,CC(C)(C)c1ccc(NCc2cn(-c3ccc(C(=O)O)cc3)nc2-c2ccc(C#N)cc2)cc1,20.6%
